High-throughput results as filed in PubChem.
TDP1 inh: inhibitors of human tyrosyl-DNA phosphodiesterase TDP1; Potency, µM (titrated, usually from 130 µM), without a hit: at the highest dose activity change, negative = inhibition, most hits filed as inhibitors; Q9NUW8; 0.28% of 350,000 active; recombinant TDP1, AlphaScreen DNA substrate cleavage; also: % is scaled to controls: 0 for no effect and ±100 for the full control effect; nearly all actives have a fitted effect of over 40% in size
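Tdp1 1 nM final; 15 min RT w/ cpd; substrate 15 nM, 5 min; beads 10 ug/ml, 10 min; AlphaScreen read. Neg ctrl: no enzyme.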
DT40 TDP1 no CPT: qHTS for Inhibitors of human tyrosyl-DNA phosphodiesterase 1 (TDP1): qHTS in cells in absence of CPT | DT40 Tdp1-/- hTDP1 cells, no CPT, ATP luminescence, 48 h | Potency, µM (top dose mostly 46.2 µM), for the others: at the top dose activity change, negative = growth inhibition, usual class: inhibitors | 15% of 420,000 active; also: % is scaled to controls: 0 for no effect and ±100 for the full control effect; nearly all actives have a fitted effect of over 55% in size
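DT40 Tdp1-/-;hTDP1 cells, no CPT (DMSO vehicle only), 400 cells/well; compounds pin-transferred; ≥48 hr, 37 °C; CellTiter-Glo 30 min RT dark, luminescence read.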
ClpP mod: qHTS Assay for Activators of ClpP; purified B. subtilis ClpP, FRET peptide cleavage, 20 min; Potency, µM (titrated, usually from 57.5 µM), for the others: at the highest dose activity change, negative = active; 1.9% of 340,000 active; active = well fitted falling curve with a large enough effect; inconclusive = small, poorly fitted or top-dose-only effect; inactive = no such curve, though single readings can be large or run the other way; also: the source files actives as falling curves though it sought activators and does not explain the sign; nearly all actives have a fitted effect of over 65% in size
Target sequence (P80244 whole entry, looked up): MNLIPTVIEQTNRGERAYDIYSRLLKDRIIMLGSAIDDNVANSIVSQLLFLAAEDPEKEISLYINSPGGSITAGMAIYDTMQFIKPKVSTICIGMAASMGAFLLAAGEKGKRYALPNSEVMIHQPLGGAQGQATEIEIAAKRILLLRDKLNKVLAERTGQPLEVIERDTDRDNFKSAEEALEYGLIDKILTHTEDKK
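FRET quenching reversal measured ClpP activation: 10 microg/mL B. subtilis ClpP at pH 8 with the FRET-FV decapeptide, read at 430 nm after 320 nm excitation. The 20-min minus 0-min signal was scaled between DMSO/no-enzyme wells and ADEP (5.8 microM final).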
DT40 TDP1 CPT: DT40-hTDP1 cell growth loss with CPT. chicken DT40 Tdp1-/-;hTDP1 cells + 20 nM CPT, ATP luminescence, 48 h. Potency, µM (series often up to 46.2 µM), for the others: at the highest dose activity change, negative = growth inhibition, usual class: inhibitors. 12% of 420,000 active; also: % is scaled to controls: 0 for no effect and ±100 for the full control effect; nearly all actives have a fitted effect of over 55% in size
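Chicken DT40 Tdp1-/- cells stably complemented with human TDP1 were seeded at 400 cells/well in medium containing 20 nM camptothecin, exposed to pin-transferred compounds, and grown at 37 °C for at least 48 hr. Viability was read as ATP luminescence.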
* = called active by the depositor; ? = inconclusive; · = not tested or not shown; [ ] = remark or other dose. In the library only some 17% were active in any assay of this set; here they are far more common. Unless noted, calls follow the shape of the dose curve; as a rule, active = well fitted curve in the direction sought with a large enough effect; inconclusive = small, poorly fitted or top-dose-only effect, or another doubt; inactive = no such curve, though single readings can be large; an effect the other way counts as inactive or inconclusive. Potency is read from the fitted curve at half-maximal effect.

SMILES | TDP1 inh | DT40 TDP1 no CPT | ClpP mod | DT40 TDP1 CPT
OC(CNCCc1ccc(C(F)(F)F)cc1)COC(c1ccccc1)c1ccccc1 (stereo unspecified) | · | ? | -3.5% | 18.4µM*
COc1ccc(CCN(C)C(=O)C(CCSC)NC(=O)c2ccco2)cc1OC (stereo unspecified) | 2.2% | -1.0% | 1.2% | -20.0%
COc1ccc(OC)c(CN2CCCC(c3nc(C)ncc3-c3ccc(F)cc3)C2)c1 (stereo unspecified) | · | ? | · | 20.6µM*
NS(=O)(=O)c1ccc(CCNC(=O)CCn2c(=O)c3cccn3c3cccnc32)cc1 | 0.0% | -2.4% | -23.9% | -0.1%
Cc1cc(Oc2nc3c(C)cccn3c(=O)c2/C=C(\C#N)S(=O)(=O)c2ccccc2)ccc1Cl | -3.0% | ? | -6.1% | 13µM*
O=C(NCc1ccccc1C(F)(F)F)C1CCC(=O)N(CCCc2ccccc2)C1 (stereo unspecified) | 0.8% | 29.1µM* | -0.5% | ?
C=C1CC(COc2ccc3c(C)c(Cl)c(=O)oc3c2)(c2ccccc2)OC1=O (stereo unspecified) | · | 1.64µM* | ? | 1.64µM*
COc1ccc2c(CNCCc3cccs3)c(C(=O)O)n(Cc3ccccc3C)c2c1 | 2.6% | 5.17µM* | ? | 8.2µM*
N#CCc1nn(Cc2ccc(F)cc2)c(=O)c2ccccc12 | · | 5.1% | -1.4% | -2.7%
CCOC(=O)c1c(C)nc2sc(C(=O)Nc3ccc(C(C)=O)cc3)c(N)c2c1-c1ccc(OC)cc1 | -3.2% | ? | -9.3% | ?
CCCCNC(=O)c1ccc2nc(CC)c(N(CC)CCOC)n2c1 | · | 20.6µM* | -3.3% | 25.9µM*
COC(=O)[C@]12CCCCC=C1N(CCc1ccc(OC)c(OC)c1)C(=O)[C@H](CC(=O)NCc1ccccc1)C2 | · | 20.6µM* | 1.2% | ?
CC[C@H](CO)Oc1cc(NCc2ccc(Cl)c(Cl)c2)c2ncn(C(C)C)c2c1 | 8.2% | ? | 0.4% | 16.4µM*
O=C(c1cccc(S(=O)(=O)N2CCc3ccccc32)c1)N1CCCC(C(F)(F)F)C1 (stereo unspecified) | 0.2%[0.505 µM] | 20.6µM* | -1.4% | 10.3µM*
CCc1ccc(CNC(=O)C2CCCN(S(=O)(=O)c3ccc4c(ccn4C)c3)C2)cc1 (stereo unspecified) | 3.0% | 14.6µM* | -24.3% | 20.6µM*
O=c1c(O)c(-c2ccccc2)oc2ccccc12 | -9.3%[56.1 µM] | 9.2µM* | -7.4% | ?
CCOC(=O)c1sc2nc(C)nc(N3CCN(S(=O)(=O)c4ccccc4)CC3)c2c1C | 2.0% | 6.51µM* | -0.4% | 8.2µM*
CCCn1c2ccccc2c2cnn(CC(=O)N3CCC(C)CC3)c(=O)c21 | 5.0% | ? | 4.6% | ?
CC(=O)N1CCCc2cc(S(=O)(=O)N3CCCC(C(=O)Nc4cccc(C)c4)C3)ccc21 (stereo unspecified) | 1.2% | -18.1% | -1.2% | -28.2%
O=C(Cc1ccccc1F)Nc1cc(Cl)ccc1N1CCCC1 | · | -28.9% | · | -24.5%
Cc1ccccc1-c1nnc(SCC(=O)N2CCCc3ccccc32)o1 | 0.0% | ? | -0.8% | ?
Oc1ccc(CN2CCCCC2)c2cccnc12 | 1.1% | 5.17µM* | -0.9% | 5.17µM*
CCOc1ccccc1N1CC(c2nc3ccccc3n2CCOc2ccccc2)CC1=O (stereo unspecified) | 5.1% | -24.1% | -27.5% | -27.1%
CCCC(C)NC(=O)COc1ccc(Sc2ccc(OCC(=O)NC(C)CCC)cc2)cc1 (stereo unspecified) | 2.7% | 11.6µM* | -4.0% | 8.2µM*
CC(C)(C)c1ccc(OCCC(=O)OCC(=O)NC2CCCCC2)cc1 | · | -6.7% | -1.2% | -1.4%
SMILES | TDP1 inh | DT40 TDP1 no CPT | ClpP mod | DT40 TDP1 CPT
CC[C@H](C)[C@H](NC(=O)[C@H](Cc1ccc(O)cc1)NC(=O)CNC(=O)[C@@H]1CCCN1C(=O)[C@H](CC(=O)O)NC(=O)[C@@H](N)CS)C(=O)NCC(=O)N[C@@H](CO)C(=O)N[C@@H](CCCN=C(N)N)C(N)=O | 0.3% | · | · | ·
O=[N+]([O-])c1ccc(-c2nnc(-c3ccccc3)c(NCCCO)n2)cc1 | 3.4% | 16.4µM* | -1.3% | 20.6µM*
CCOc1ccc(S(=O)(=O)Nc2cccc(C(=O)NCC(c3ccccc3)N(C)C)c2)cc1 (stereo unspecified) | -10.0% | 18.4µM* | 0.3% | 23.1µM*
COc1cccc(CC(=O)Nc2ccc3nc(C)sc3c2)c1 | -8.1% | 13µM* | · | ?
Cc1sc2ccccc2[n+]1CC(=O)c1ccc(F)cc1 | · | -3.2% | -3.2% | -0.2%
O=C(NCc1nnc(SCc2ccc(F)cc2)n1-c1ccc(F)cc1)C12CC3CC(CC(C3)C1)C2 | -0.6% | 29.1µM* | 0.8% | 14.6µM*
O=C(NCc1cccnc1)C(=O)NCC(c1ccco1)N1CCN(c2ccc(F)cc2)CC1 (stereo unspecified) | -1.2% | 16.4µM* | -2.5% | 23.1µM*
